Results reported in PubChem BioAssay (NCI).
Compounds without any hit were thinned out: in the full panel of roughly 79,000, 15% have a hit. The source made the active and inactive calls. Rule as the data show it: active = growth inhibition above about 70%; inactive = the rest.

What was measured:
[1] = NCI Yeast Anticancer Drug Screen. Data for the rad50 strain (AID 155);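 also: 0% = growth of vehicle-only cultures of the same strain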; conditions: S. cerevisiae rad50 strain growth inhibition; at 50.0 µM; active compounds read high
Outline: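 Inhibition values express reduced yeast growth in compound-treated cultures relative to vehicle-treated controls.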

[2] = NCI Yeast Anticancer Drug Screen. Data for the mec2-1 strain (AID 157); conditions: S. cerevisiae mec2-1 strain, at 50.0 µM, active compounds read high
Outline: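 Test agents were screened against the mec2-1 yeast strain, with defined DNA repair or cell cycle alteration. Growth was scored as inhibition against vehicle-only controls.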

[3] = NCI Yeast Anticancer Drug Screen. Data for the sgs1 mgt1 strain (AID 161);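 also: 0% = growth of cultures given vehicle only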; conditions: S. cerevisiae sgs1 mgt1 strain, at 50.0 µM, active compounds read high
Outline: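 Genetically altered yeast, compound exposure, growth inhibition relative to vehicle.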

[4] = NCI Yeast Anticancer Drug Screen. Data for the cln2 rad14 strain (AID 165);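 also: 0% = growth equal to vehicle treated cultures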; conditions: S. cerevisiae cln2 rad14 strain, at 50.0 µM, active compounds read high
Outline: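 Growth of compound-exposed yeast (cln2 rad14 genotype) measured and expressed as inhibition relative to vehicle.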

[5] = NCI Yeast Anticancer Drug Screen. Data for the bub3 strain (AID 167); conditions: S. cerevisiae bub3 mutant strain, at 50.0 µM, active compounds read high
Outline: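 Steps: expose the mutant yeast strain to compound; grow alongside vehicle-treated cultures; measure growth; express inhibition against the vehicle cultures.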

[6] = NCI Yeast Anticancer Drug Screen. Data for the mlh1 rad18 strain (AID 175); conditions: S. cerevisiae mlh1 rad18 strain growth inhibition; at 50.0 µM; active compounds read high
Outline: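 In this whole-cell yeast screen, a strain with altered DNA damage repair is challenged with compound, and its growth is measured against matched vehicle-treated controls.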

Measured: growth inhibition

CN=C(C#N)c1ccccc1
inactive: [1] -10.6% | [2] -17.1% | [3] -2.6% | [4] -28.9% | [5] 8.7% | [6] -15.8%

CC(=O)Oc1cc2c(c3ccc4ccccc4c13)CCc1ccccc1-2
inactive: [1] 11.8% | [2] -11.7% | [3] 10.1% | [4] 10.2% | [5] 0.1% | [6] 4.9%

c1cc(-c2cn3c(n2)SCC3)ccn1
inactive: [1] 15.5% | [2] 5.9% | [3] -12.8% | [4] 7.8% | [5] 25.2% | [6] 19.9%

CCCCCCCCCCCCCCCCCCCCCCCCCCCC
inactive: [1] -8.5% | [2] -10.1% | [3] -16% | [4] -21.2% | [5] -4.55% | [6] -22.9%

S=C(S)N(Cc1ccccc1)Cc1ccccc1
inactive: [1] 33.4% | [2] -3% | [3] 27.2% | [4] -0.7% | [5] 6.6% | [6] 36.5%

CC(=O)Nc1cccc(Cc2cccc(NC(C)=O)c2)c1
inactive: [1] 2.75% | [2] -13.3% | [3] -11.9% | [4] -43.4% | [5] -5.1% | [6] -11.6%

CCOC(=O)C1(C)CCC(C(C(=O)O)C(=O)O)CC1=O (configuration not stated)
inactive: [1] -10.5% | [2] 9.95% | [3] 13.7% | [4] 20.2% | [5] 21.4% | [6] -12.5%

CCCCCCN(C(=O)Oc1ccccc1)C(C#N)c1ccccc1 (configuration not stated)
inactive: [1] 0.1% | [2] 5.55% | [3] -16.8% | [4] -14.7% | [5] 1.75% | [6] -20.2%

O=Cc1ccc(OC(=O)c2ccccc2)cc1
inactive: [1] -6.35% | [2] -25.6% | [3] 13.3% | [4] -13.3% | [5] -1.25% | [6] 3.95%

COC(=O)C1Cc2ccc(C)cc2C1=O (configuration not stated)
inactive: [1] -37.7% | [2] -4.6% | [3] -1.95% | [4] 26.1% | [5] 15.4% | [6] -4.3%

Cc1ccc(S(=O)C(C)C(Cl)c2ccccc2)cc1 (configuration not stated)
inactive: [1] -3.6% | [2] 0.2% | [3] 5.6% | [4] 16.9% | [5] 11.7% | [6] 6.9%

O=C1c2ccccc2C(=O)N1OCCCCON1C(=O)c2ccccc2C1=O
inactive: [1] 10.8% | [2] -0.2% | [3] -19.9% | [4] 15.1% | [5] 1% | [6] -2.4%

CCOC(=O)c1cn(CC)c2ccc3ccsc3c2c1=O
inactive: [1] -18.2% | [2] -40.4% | [3] -15.5% | [4] 10.2% | [5] -9.4% | [6] -30.9%

COc1ccc2[nH]c(=O)oc(=O)c2c1
inactive: [1] 1% | [2] 1.25% | [3] -7.5% | [4] -33.9% | [5] -16.4% | [6] -2.8%

OC(Cc1ccccc1)c1ccccc1 (configuration not stated)
inactive: [1] -21.9% | [2] -19.8% | [3] -24.8% | [4] 16.2% | [5] -5.15% | [6] 1.5%

Cc1cc(C(C)C)c(C)cc1C(C)C
inactive: [1] -18.9% | [2] -4.25% | [3] -14.4% | [4] -7% | [5] -6.2% | [6] -4.15%

OCC(I)CO
inactive: [1] 15.8% | [2] 3.45% | [3] 16.9% | [4] 1.45% | [5] 1.7% | [6] 16.6%

N#CCC(=O)N/N=C/c1ccccc1
inactive: [1] 8.3% | [2] -27.1% | [3] 0.55% | [4] 9.95% | [5] -5.85% | [6] 9.4%

COc1ccccc1CNCCCCCCNCCSSCCNCCCCCCNCc1ccccc1OC
inactive: [1] 6.55% | [2] 5.1% | [3] 7.4% | [4] -36.7% | [5] -2.35% | [6] 32.5%

CCn1c2ccccc2c2ccc(N=Cc3ccc4ccccc4c3)cc21
inactive: [1] 5.65% | [2] -2.3% | [3] -7.3% | [4] -14% | [5] 14.3% | [6] 1.3%

Cc1cc2[nH]c(=O)n(C3OC(CO)C(O)C3O)c2cc1C (configuration not stated)
inactive: [1] -15.2% | [2] 19.1% | [3] 2.4% | [4] -33.2% | [5] -7.6% | [6] -4.4%

CCCCCCCCCCC(CO)CCCCCCCC (configuration not stated)
inactive: [1] -14.8% | [2] 8.85% | [3] 5.85% | [4] -1.55% | [5] -9.45% | [6] 4%

CC(NC(=O)C(CSCc1ccccc1)NC(=O)OCc1ccccc1)C(=O)OCc1ccccc1 (configuration not stated)
inactive: [1] -38% | [2] -9.7% | [3] -11.2% | [4] 24.4% | [5] -3.05% | [6] 10.8%

O=C1c2cccc3cccc(c23)C(=O)N1CCCN(CCO)CCO
inactive: [1] -1.25% | [2] 4.25% | [3] -4.35% | [4] 7.95% | [5] -7.6% | [6] 14.2%

O=C(Nc1ccc2c(c1)Cc1cccc(F)c1-2)C(F)(F)F
inactive: [1] 4.7% | [2] -1.45% | [3] 2.9% | [4] -1.5% | [5] 36.7% | [6] 7.3%

CC1N=C(c2ccccc2)SC1C (configuration not stated)
inactive: [1] -14.2% | [2] -18.4% | [3] -24.9% | [4] -49.4% | [5] -11% | [6] -38.3%

CC1N=C(SCC(=O)c2ccc(Cl)cc2)N2C(C)N=C(SCC(=O)c3ccc(Cl)cc3)N12 (configuration not stated)
inactive: [1] -0.65% | [2] -17.1% | [3] -20.6% | [4] 0.5% | [5] -6.85% | [6] 10.2%

CN(C)CC(=O)c1c[nH]c(=O)[nH]c1=O
inactive: [1] 11.3% | [2] -49.1% | [3] -13.4% | [4] -63.2% | [5] -1.65% | [6] -8.55%

CCOC(=O)C(C(=O)OCC)C(C(=O)OCC)(C(=O)OCC)C(C(=O)OCC)C(=O)OCC
inactive: [1] -15.2% | [2] -9.15% | [3] 1.85% | [4] -3.55% | [5] -3.65% | [6] -19.9%

CCCCOC(=O)C(=O)/C(=C\n1c(=S)[nH]c2cc(C)ccc21)C(=O)C=C(C)C
inactive: [1] -15.6% | [2] -22% | [3] 3.05% | [4] -22.4% | [5] -10.7% | [6] -28.1%

O=C1OCc2cccc3c2-c2c1cccc2C(=O)OC3
inactive: [1] -3% | [2] -5.7% | [3] -4.8% | [4] 16.2% | [5] -12.5% | [6] 6.7%

C/C(=N\NC(=O)CC(=O)Nc1ccccc1Cl)c1cc2cc(N=Nc3ccccc3Cl)ccc2oc1=O
inactive: [1] -17.1% | [2] 0.7% | [3] 13.9% | [4] 4.4% | [5] -4.05% | [6] -13.6%

CCC(O)C1CCCCC1O (configuration not stated)
inactive: [1] -8.95% | [2] 8.35% | [3] -3.8% | [4] 15.7% | [5] 15.2% | [6] 2.45%

O=C(OCc1ccccc1)N1CCCCC1
inactive: [1] 7.9% | [2] -2.65% | [3] 5.45% | [4] -13.2% | [5] 22.2% | [6] -1%

Nc1nnc(-c2ccc(-c3nnc(N)o3)cc2)o1
inactive: [1] -33.6% | [2] -12.9% | [3] -8.55% | [4] -31.1% | [5] 4.05% | [6] -7.25%

C/C(C/C(C)=N/O)=N/O
inactive: [1] -8.6% | [2] -5.85% | [3] 2.8% | [4] 0.45% | [5] -2.55% | [6] 17.7%

[O-][n+]1cc[n+]([O-])c2cc(O)ccc21
inactive: [1] -13.5% | [2] -25.1% | [3] 3.8% | [4] -20.1% | [5] 1.1% | [6] 10.7%

CCCCCCCN=C(N)CSSCC(N)=NCCCCCCC
active: [1] 98.9% | [2] 99% | [3] 99.3% | [4] 98.7% | [5] 98.9% | [6] 99.2%

O=c1oc2ccccc2c(O)c1C(c1cc(OCc2ccccc2)cc(OCc2ccccc2)c1)c1c(O)c2ccccc2oc1=O
inactive: [1] -12.1% | [2] -2.85% | [3] -2.1% | [4] -19.4% | [5] -11.7% | [6] -16.6%

CCCN(CCC)S(=O)(=O)c1ccc(NC(=O)OC2CCCCC2)cc1
inactive: [1] 37.1% | [2] 2.25% | [3] 23.6% | [4] 13.1% | [5] -4.7% | [6] 17.9%

CC1(C)OC2C(=O)O[C@H](CO)C2O1 (some centres not stated)
inactive: [1] -2.7% | [2] 9.5% | [3] -2.9% | [4] 24.6% | [5] 7.3% | [6] 16.4%

Cc1nc(CO)cc(=O)[nH]1
inactive: [1] 19.6% | [2] -5.5% | [3] 12.2% | [4] 9.85% | [5] -25.4% | [6] 14.1%
